Hits are enriched below; roughly 7.8% of the tested compounds scored in any of these assays.
MITF inh = MITF inhibition; TRPM1 promoter luciferase, luminescence, 24 h; inhibition, % (no concentration beside the values); actives 0.28% (n = 37,000); AID 2240; in the data active = inhibition above about 85%; inconclusive = no clear call, values can overlap the other calls; inactive = below about 68%;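 also: human melanocyte line stably carrying TRPM1 promoter luciferase reporter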
Shh pathway inh = Sonic Hedgehog pathway inhibition; inhibition, % (test concentration not listed); actives 2.1% (n = 22,000); Shh-LIGHT2 Gli-luciferase reporter, 30 h;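 active = mean inhibition across valid replicates above about 65%, limit read from the data; inconclusive = mean under the limit, yet half or more replicates past it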;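 also: pathway switched on by Shh-conditioned medium diluted 1 in 25 in low serum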
NOMO-1 viab = STK33 inhibitor candidate reducing NOMO-1 cell viability; NOMO-1 AML viability, CellTiter-Glo luminescence, 72 h; inhibition, % (no concentration beside the values); actives 7.5% (n = 37,000); AID 2330; in the data active = inhibition above about 80%; inconclusive = no clear call, values can overlap the other calls
Each line names hits and unclear results; the compound was inactive in the other large screens.

O=C(NCCO)c1cc2ccccc2oc1=O	none (no result: Shh pathway inh)
C[C@H]1CN([C@@H](C)CO)C(=O)c2cccc(NC(=O)Nc3cccc4ccccc34)c2O[C@H]1CN(C)C(=O)Nc1ccc(F)cc1	NOMO-1 viab 87.2
CC(C)(C)c1cc(/C=C(\C#N)C(N)=S)cc(C(C)(C)C)c1O	MITF inh 90.8, Shh pathway inh 105.9, NOMO-1 viab 117.7
C[C@@H]1CN([C@@H](C)CO)C(=O)c2cc(NC(=O)Nc3ccc(F)cc3)ccc2O[C@@H]1CN(C)Cc1ccc(C(=O)Nc2ccccc2N)cc1	NOMO-1 viab inconclusive (no result: Shh pathway inh)
CC(C)NC(=O)Nc1ccc2c(c1)CC(=O)N([C@H](C)CO)C[C@H](C)[C@H](CN(C)Cc1ccc(C(F)(F)F)cc1)O2	none
COc1ccc(OC)c(NC(=O)CSc2nc3sc4c(c3c(=O)n2-c2ccccc2)CCCC4)c1	none (no result: Shh pathway inh)
C[C@H]1CN([C@@H](C)CO)C(=O)c2cccc(NC(=O)Nc3ccc(C(F)(F)F)cc3)c2O[C@H]1CN(C)C(=O)Nc1ccc2c(c1)OCO2	NOMO-1 viab 92
CC1(C)CC[C@]2(C(=O)O[C@@H]3O[C@H](CO)[C@@H](O)[C@H](O)[C@H]3O)CC[C@]3(C)C(=CCC4[C@@]5(C)C[C@@H](O)[C@H](O)[C@](C)(CO)C5CC[C@]43C)C2[C@@H]1O (stereo partly specified)	NOMO-1 viab 120
CCn1c(SCC(=O)Nc2ccccc2C)nnc1-c1ccco1	none (no result: Shh pathway inh)
CCCN1CC=C2C(C#N)(C#N)C(N)=C(C#N)C(c3ccc(OCC(N)=O)cc3)C2(C)C1 (stereo unspecified)	NOMO-1 viab inconclusive
COc1ccc(C(=O)CSc2nnc(-c3ccccc3Cl)n2-c2ccccc2)cc1	none (no result: Shh pathway inh)
Cc1ccc(CN2C(=O)C(O)(CC(=O)c3cccc(N)c3)c3cc(Cl)ccc32)cc1 (stereo unspecified)	NOMO-1 viab 133.0 (no result: Shh pathway inh)
O=C(CSc1n[nH]c(-c2ccco2)n1)N1c2ccccc2Sc2ccccc21	none (no result: Shh pathway inh)
Cc1ccc(S(=O)(=O)Nc2ccc3c(c2)CC(=O)N([C@@H](C)CO)C[C@H](C)[C@H](CN(C)Cc2ccc(C(F)(F)F)cc2)O3)cc1	NOMO-1 viab 112
C[C@H]1CN([C@@H](C)CO)C(=O)Cc2cc(NC(=O)Nc3ccc(C(F)(F)F)cc3)ccc2O[C@@H]1CN(C)CC1CC1	none
COc1cc(C2OCC3C(c4ccc5c(c4)OCO5)OC(=O)C23)ccc1O (stereo unspecified)	none
Cc1ccnc(SCC(=O)Nc2cccc(C(F)(F)F)c2)n1	none (no result: Shh pathway inh)
C[C@H]1CN([C@@H](C)CO)C(=O)c2cccc(NC(=O)Nc3cccc4ccccc34)c2O[C@H]1CN(C)C(=O)Nc1ccc(C(F)(F)F)cc1	NOMO-1 viab 109.5
CCOc1ccc(C)cc1S(=O)(=O)NCC1CCCO1 (stereo unspecified)	none (no result: Shh pathway inh)
Cc1sc(N)nc1C12CC3CC(CC(C3)C1)C2	NOMO-1 viab 105
C[C@@H]1O[C@@H](O[C@H]2[C@H](O)[C@@H](O)[C@H](OC[C@H]3O[C@@H](OC(=O)[C@]45CCC(C)(C)CC4C4=CCC6[C@@]7(C)CC[C@H](O)C(C)(C)C7CC[C@@]6(C)[C@]4(C)CC5)[C@H](O)[C@@H](O)[C@@H]3O)O[C@@H]2CO)[C@H](O)[C@H](O)[C@H]1O (stereo partly specified)	Shh pathway inh 76, NOMO-1 viab 122
O=C(CCCN1C(=O)c2ccccc2C1=O)Nc1ccc(Cl)c(Cl)c1	none (no result: Shh pathway inh)
COc1ccc(-c2cc(C(F)(F)F)nc(SCC(=O)Nc3ccc(C)cc3)n2)cc1	none (no result: Shh pathway inh)
CCOc1ccc(NS(=O)(=O)c2cc(C(=O)O)ccc2OC)cc1	none (no result: Shh pathway inh)
CC(C)(C)c1ccc(SCC(O)CSc2nc3c(cc2C#N)CCCC3)cc1 (stereo unspecified)	none (no result: Shh pathway inh)
Cc1ccc(-n2c(C)nnc2SCC(=O)Nc2ccc(Br)cc2F)cc1	none (no result: Shh pathway inh)
COc1ccc(OC)c(S(=O)(=O)N2CCC(C(=O)Nc3ccccc3F)CC2)c1	none (no result: Shh pathway inh)
Cc1noc(C)c1NC(=O)Nc1ccc2c(c1)CC(=O)N([C@@H](C)CO)C[C@H](C)[C@H](CN(C)Cc1ccc(C(=O)Nc3ccccc3N)cc1)O2	NOMO-1 viab 88 (no result: Shh pathway inh)
C[C@H](CO)N1C[C@H](C)[C@@H](CN(C)S(=O)(=O)c2ccc(Cl)cc2)Oc2c(NC(=O)c3ccc(-c4nccs4)cc3)cccc2C1=O	none
Cc1c(-c2ccccc2)[n+](=O)c(-c2ccc(Br)cc2)c(C)n1[O-]	Shh pathway inh 67
COc1ccc(-n2c(CCn3c4ccccc4c4ccccc43)n[nH]c2=S)cc1	none (no result: Shh pathway inh)
O=c1c2c3c(sc2nc2c4ccccc4c(NCCOCCO)nn12)CCCC3	none (no result: Shh pathway inh)
C/C1=C/CC/C(CO)=C\[C@H]2OC(=O)C(CN3CCCC3C(=O)O)[C@@H]2[C@@H](OC(=O)C(C)CO)C1 (stereo partly specified)	none (no result: MITF inh, NOMO-1 viab)
C[C@H]1CN([C@@H](C)CO)C(=O)c2cccc(NC(=O)Nc3ccc(C(F)(F)F)cc3)c2O[C@@H]1CN(C)C(=O)Nc1ccc(C(F)(F)F)cc1	NOMO-1 viab 88
C[C@H](CO)N1C[C@H](C)[C@H](CN(C)CC2CCCCC2)Oc2ccc(NC(=O)Nc3ccc(F)cc3)cc2C1=O	none (no result: Shh pathway inh)
COc1ccc(-c2nnc(SCC(=O)Nc3ccc(Br)cc3C(C)C)o2)cc1	none (no result: Shh pathway inh)
CCOC(=O)c1c(NC(=O)C23CCC(C)(C(=O)O2)C3(C)C)sc2c1CCCC2 (stereo unspecified)	none (no result: Shh pathway inh)
CC(=O)c1cccc(NC(=S)NCc2cccnc2)c1	none (no result: Shh pathway inh)
COc1ccc(C)cc1S(=O)(=O)N1CCCC(C(=O)Nc2ccccc2)C1 (stereo unspecified)	none (no result: Shh pathway inh)
C=C1C(=O)O[C@H]2C(=C)[C@@H](CCC(=O)O)[C@@H](C)CC[C@@H]12	none
O=C(CSc1nc2ccccc2[nH]1)Nc1ccc(Cl)cc1O	none (no result: Shh pathway inh)
C[C@H]1CN([C@@H](C)CO)C(=O)Cc2cc(NC(=O)Nc3ccc4c(c3)OCO4)ccc2O[C@H]1CN(C)S(=O)(=O)c1ccccc1	NOMO-1 viab 128
C=C(C(=O)O[C@H]1C/C=C(/C)C[C@H](O)[C@H]2[C@H](C)C(=O)O[C@@H]2/C=C\1C)[C@@H]1CCC(=C)[C@@H]2C[C@H](O[C@@H]3O[C@H](CO)[C@@H](O)[C@H](O)[C@H]3O)C(=C)[C@@H]2C1	NOMO-1 viab 118
COc1ccccc1NC(=O)CSc1n[nH]c(-c2ccncc2)n1	none (no result: Shh pathway inh)
C[C@@H]1C[C@@H](O)C2[C@@](C)(CO)CCC[C@]2(C)[C@@]1(O)CCc1ccoc1 (stereo partly specified)	none
Cc1ccc(S(=O)(=O)Nc2ccc3c(c2)C(=O)N([C@H](C)CO)C[C@H](C)[C@@H](CN(C)Cc2ccc(Cl)c(Cl)c2)OCCCC[C@@H](C)O3)cc1	none
Cc1cc(C)cc(Sc2ccc3nnc(-c4ccccc4)n3n2)c1	Shh pathway inh 67, NOMO-1 viab 122
COc1ccccc1CCNC(=O)c1cc(-c2ccccn2)nc2ccc(Br)cc12	none (no result: Shh pathway inh)
CCOc1c(O)ccc(C(c2c[nH]c3ccccc23)c2c[nH]c3ccccc23)c1[N+](=O)[O-]	none (no result: Shh pathway inh)
Cc1cc(C)cc(NC(=O)CSc2nc3ccccc3s2)c1	none (no result: Shh pathway inh)
O=C(CC1(O)C(=O)N(CCc2ccccc2)c2ccc(Cl)cc21)c1ccco1 (stereo unspecified)	none (no result: Shh pathway inh)
C[C@H](CO)N1C[C@H](C)[C@H](CN(C)Cc2ccc(Cl)c(Cl)c2)Oc2ccc(NC(=O)Nc3cccc4ccccc34)cc2C1=O	none (no result: Shh pathway inh)
COc1ccc(Cl)cc1NC(=O)C(C)NS(=O)(=O)c1ccc(Br)cc1 (stereo unspecified)	none (no result: Shh pathway inh)
O=C(CC1(O)C(=O)N(Cc2ccccc2)c2ccc(Br)cc21)c1ccc2c(c1)OCCO2 (stereo unspecified)	none (no result: Shh pathway inh)
